Counter-ions that a name gives are not always drawn.
These compounds were tested on hN + hpA co-culture (H1 iNGN2 human neurons + human primary astrocytes) (assay: presynaptic density (SYNAPSIN1 puncta per MAP2 neurite area), Z-score vs DMSO controls; higher = more presynaptic puncta (synapse-promoting)). Details: 3 µM; 72 h.
In the case of `CN1CCC[C@@H]1CCO[C@](C)(c1ccccc1)c1ccc(Cl)cc1` [Clemastine], the “presynaptic density (Z-score)” value is reported as -0.781. In the case of `N#CSc1cc(SC#N)c(N)nc1N`, the “presynaptic density (Z-score)” value is reported as -0.815. For `Cc1cc(NC(=O)Nc2ccc(N(C)C)cc2)c2cc(F)cc(F)c2n1`, the “presynaptic density (Z-score)” value was 0.301. `C[C@H]1COC2=C1C(=O)C(=O)c1c2ccc2c1CCCC2(C)C` was tested, and the “presynaptic density (Z-score)” value was 0.405. With `CC(C)c1ccc(NC(=O)Cn2cnc3c2c(=O)n(C)c(=O)n3C)cc1` the “presynaptic density (Z-score)” value was -0.215. In the case of `O=C(O)Cn1nnc(-c2cc(N3CCC(Oc4cc(F)ccc4Br)CC3)no2)n1`, the “presynaptic density (Z-score)” value is reported as -0.606. In the case of `CC1COCCN1c1cc(C2(S(C)(=O)=O)CC2)nc(-c2cccc3[nH]ccc23)n1` (stereo unspecified), the “presynaptic density (Z-score)” value is reported as 0.445. For `CC(C)NCCCn1c(Sc2cc3c(cc2I)OCO3)nc2c(N)ncnc21`, the “presynaptic density (Z-score)” value was -0.039. For `COc1ccc(CC(C)NCC(O)c2ccc(O)c(NC=O)c2)cc1` (stereo unspecified), the “presynaptic density (Z-score)” value was 0.254. `CC(=O)c1c(C)c2cnc(Nc3ccc(N4CCNCC4)cn3)nc2n(C2CCCC2)c1=O` was tested, and the “presynaptic density (Z-score)” value was -0.609. In the case of `COc1ccccc1S(=O)(=O)Nc1ccc2c(c1)CN(C)C(=O)N2`, the “presynaptic density (Z-score)” value is reported as 0.796. With `O=C(Nc1ccncc1)c1cc([N+](=O)[O-])ccc1Cl` [2-Chloro-5-nitro-N-4-pyridinylbenzamide] the “presynaptic density (Z-score)” value was 0.702. In the case of `C[C@H](NCc1ccc(OCc2cccc(F)c2)cc1)C(N)=O` [Safinamide Mesylate], the “presynaptic density (Z-score)” value is reported as -0.055. `C[C@@H]1CCN(C(=O)CC#N)C[C@@H]1N(C)c1ncnc2[nH]ccc12` was tested, and the “presynaptic density (Z-score)” value was -0.892. For `OCCn1cc(-c2cnc3nnn(Cc4ccc5ncccc5c4)c3n2)cn1`, the “presynaptic density (Z-score)” value was -0.173. `COc1cc(F)c(C(C)C)cc1-c1ccc(C(F)(F)F)cc1CN1C(=O)O[C@H](c2cc(C(F)(F)F)cc(C(F)(F)F)c2)[C@@H]1C` [Anacetrapib (MK-0859)] was tested, and the “presynaptic density (Z-score)” value was -0.588.
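Note: immunostained co-cultures imaged by high-content microscopy, Z-score per plate against mean and SD of 0.1% DMSO wells, compounds added on differentiation day 18, analysed day 21.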
